In PubChem BioAssay (NCI) one finds growth data, which are given here for 14 molecules.

Compounds without any hit were thinned out: in the full panel of roughly 83,000, 20% have a hit.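 Testing used 96-well plates and a 48-hour single-concentration exposure. Example: -40 means 40% of the starting cells died.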 Unmarked numbers belong to inactive results. Calls of active or inactive are those of the source. Rule for the calls: active = growth percent below 10; inactive = the rest.

Assay in all cases: NCI-60 one-dose screen, 48 h (100 = growth as untreated, 0 = no growth, -100 = all killed)
Holding throughout (details): 10 µM unless noted

Assay [1] relates to NCI-H23 lung.
Assay [2] has as its system NCI-H226 lung.
Assay [3] relates to NCI-H322M lung.
The test system of assay [4] is HOP-62 NSCLC.
In assay [5] the test system is NCI-H460 lung.
Assay [6] deals with HOP-92 NSCLC.
In assay [7] the test system is NCI-H522 lung.
The subject of assay [8] is A549/ATCC NSCLC.
Assay [9] concerns 786-0 renal.
For assay [10], the system named is COLO 205 colon.
Assay [11] deals with DU-145 prostate.
Assay [12] relates to K-562 leukemia.
The subject of assay [13] is MALME-3M melanoma.
Assay [14] deals with MDA-MB-231 breast.
The test system of assay [15] is RXF 393 renal.
Assay [16] deals with SF-268 CNS.
Assay [17] concerns SF-295 CNS.
In assay [18] the test system is SF-539 CNS.
The subject of assay [19] is UACC-257 melanoma.
Assay [20] concerns M14 melanoma.

With `O=C(/C=C/C12c3ccccc3C(c3ccccc31)C1C(=O)NC(=O)C12)c1ccc(I)cc1` (stereo not given), the growth was 59.3% in assay [1]; 88.8% in assay [2]; 65.1% in [3]; 69.3% in [4]; 44.8% in [5]; 63.7% in assay [6]. Further, the growth is 55% in assay [7]; 71.9% in assay [8]; 64.6% in [9]; 78.8% in assay [10]; 43.2% in assay [11]; 24.8% in assay [12]. The growth in assay [13] is 86.1%; in assay [14], 64%; in assay [15], 46%; in assay [16], 49.8%; in assay [17], 78.5%; in [18], 83.3%. Moreover, the growth in assay [19] is 60.5%; in assay [20], 74%.
For the molecule `COC12C=C/C(=C(/C(=O)OCc3csc(SC)n3)C(=O)CCCCCCCCC3(OC)C=C/C(=C(/C(=O)OCc4cnc(SC)s4)C(=O)CCCCCCCC1)O3)O2` (stereo not given), the growth is 15.7% in assay [1]; 12% in assay [2]; 46.5% in [3]; 58.7% in assay [4]; 27.2% in assay [5]; 78.2% in assay [6]. Besides, the growth in assay [7] is 24.2%; in assay [8], 39.8%; in assay [9], 35.1%; in assay [10], 25.5%; in assay [11], 50.3%; in [12] it was 25.3%. Moreover, the growth in assay [13] is -1.67% (active); in assay [14], 19.1%; in assay [15] it was -35.4% (active); in [16] it was 44.7%; in assay [17] it was 14.8%; in assay [18], 27.4%. For the same molecule, the figures for the growth in [19] and in assay [20] were 56.8% and 12%, respectively.
For `C=C1C(=O)O[C@H]2[C@H]1CC/C(CNC(=O)Cc1c[nH]c3ccccc13)=C\CC[C@@]1(C)O[C@@H]21`, the growth in assay [1] was 30%; in assay [2], -45.8% (active); in [3], 82.2%; in [4], 53.8%; in assay [5], 29.6%; in assay [6], 45.1%. Besides, the growth in assay [7] is -79.4% (active); in assay [8], 62%; in assay [9], -36.4% (active); in [10] it was -74.9% (active); in [11], 26.5%; in assay [12], -12.2% (active). Moreover, the growth was 14.2% in assay [13]; 16.1% in [14]; -72.3% (active) in assay [15]; 51.2% in assay [16]; 69.9% in [17]; -27.1% (active) in assay [18]. For the same molecule, the growth in assay [19] is 5.96% (active); in [20], 3.28% (active).
`N#C/C(=C\c1ccc(-c2cccc(Cl)c2)o1)C(=O)Nc1ncc(Cc2ccc(Cl)cc2)s1`: the growth in [1] is 59.6%; in assay [2], 74%; in [3], 33.6%; in [4] it was 15.9%; in assay [5] it was 25%; in [6] it was 79.8%. The growth was 83.4% in assay [7]; 31.6% in assay [8]; 37.3% in assay [9]; 83.7% in [10]; 55.9% in assay [11]; 80.6% in [12]. For the same molecule, the growth in [13] is 42.7%; in assay [14], 34.1%; in [15] it was 86.7%; in assay [16] it was 72%; in assay [17] it was 45.3%; in assay [18], 56.6%. Besides, the growth was 23.9% in assay [19] and 62.5% in assay [20].
On to `N#Cc1c(-c2ccccc2)nc2c(c(-c3ccccc3)nn2-c2ccccc2)c1-c1ccc(N2CCCCC2)cc1`, for which the growth is 93.9% in assay [1]; 89.1% in assay [2]; 97.2% in assay [3]; 95.9% in assay [4]; 103% in assay [5]; 98.7% in assay [6]. In addition, the growth in assay [7] was 98.6%; in [8], 87.9%; in assay [9], 98.5%; in assay [10] it was 104%; in assay [11], 103%; in [12], 92.7%. Further, the growth is 98.6% in assay [13]; 97.7% in assay [14]; 115% in assay [15]; 101% in [16]; 97.9% in assay [17]; 100% in assay [18]. Also, the growth in assay [19] was 93.3%; in assay [20], 90.8%.
With `C[N+]1=C(/C=C/c2ccccc2Cl)C(C)(C)c2ccccc21`, the growth in assay [1] was 74.3%; in assay [2] it was 80%; in [3], 98.6%; in [4], 98.7%; in assay [5], 103%; in assay [6], 90.1%. For the same molecule, the growth is 81.8% in [7]; 92.5% in assay [8]; 95.9% in assay [9]; 95.9% in [10]; 94.5% in assay [11]; 77.3% in assay [12]. Also, the growth in assay [13] is 98.4%; in [14], 98%; in assay [15], 89.2%; in assay [16] it was 96.7%; in assay [17], 103%; in assay [18], 101%. Moreover, the growth in [19] is 92%; in assay [20] it was 97.8%.
Consider `COC12C=C/C(=C(/C(=O)OCCSc3ccnn3C)C(=O)CCCCCCCCC3(OC)C=C/C(=C(/C(=O)OCCSc4ccnn4C)C(=O)CCCCCCCC1)O3)O2`, for which the growth in [1] was -44% (active); in assay [2] it was -53.6% (active); in [3] it was 11.6%; in assay [4] it was 27.9%; in assay [5], 3.85% (active); in assay [6] it was -18.9% (active). Besides, the growth in assay [7] is -17.3% (active); in assay [8], 5.51% (active); in assay [9], -29.2% (active); in [10] it was -41.7% (active); in assay [11] it was 23%; in assay [12], 1.16% (active). Besides, the growth was -32.2% (active) in [13]; -11% (active) in assay [14]; -79.1% (active) in [15]; 16% in assay [16]; -3.35% (active) in [17]; -0.264% (active) in assay [18]. Further, the growth in [19] is 40.3%; in [20], -3.79% (active).
For the molecule `COc1cc2ncnc(Nc3ccc(F)c(Cl)c3)c2cc1OCC(=O)N1CCOCC1`, the growth in assay [1] is 90.7%; in assay [2], 102%; in [3], 24.7%; in assay [4], 98.1%; in assay [5], 99.5%; in [6], 92.1%. For the same molecule, the growth was 33% in assay [7]; 74.8% in [8]; 78.5% in assay [9]; 106% in assay [10]; 57.3% in assay [11]; 88.4% in assay [12]. Moreover, the growth in assay [13] was 98.2%; in assay [14], 108%; in assay [15], 107%; in [16], 75.3%; in [17], 90.6%; in assay [18], 97.7%. The values for the growth in assay [19] and in assay [20] were 106% and 90.4%, respectively.
In the case of `N#Cc1c(-c2cccc(Cl)c2)cc(-c2cccnc2)[nH]c1=O`, the growth is 85.6% in assay [1]; 87.9% in assay [2]; 94.4% in assay [3]; 69.5% in [4]; 96.3% in assay [5]; 80.2% in [6]. In addition, the growth in assay [7] is 76.1%; in assay [8], 93%; in assay [9], 96.7%; in [10], 93.4%; in [11] it was 94.9%; in assay [12], 43.9%. In addition, the growth in assay [13] was 62.5%; in [14], 81.9%; in assay [15], 100%; in [16], 79.9%; in assay [17], 75.9%; in assay [18], 71.6%. The growth in assay [19] is 68.2%; in [20], 54.2%.
For `COc1ccc(C2CC(n3ccnc3)c3cc(OC)c(OC)c(OC)c32)cc1O` (stereo not given), the growth in assay [1] was 91.5%; in assay [2], 97.4%; in assay [3] it was 102%; in assay [4], 80.8%; in assay [5] it was 78.7%; in [6] it was 59.6%. For the same molecule, the growth in assay [7] was 50.1%; in [8] it was 55.8%; in assay [9], 91.7%; in assay [10], 107%; in assay [11] it was 102%; in [12], 44.7%. For the same molecule, the growth is 73.2% in assay [13]; 81% in assay [14]; 70.8% in [15]; 90% in [16]; 57.5% in assay [17]; 89.8% in assay [18]. The values for the growth in assay [19] and in assay [20] were 58.5% and 73.1%, respectively.
`COc1ccc2[nH]cc(-c3nonc3-c3c[nH]c4ccc(Br)cc34)c2c1`: the growth was 54.1% in [1]; 74.8% in [2]; 50.5% in assay [3]; 33.8% in assay [4]; 8.13% (active) in [5]; 54% in [6]. Moreover, the growth in [7] is 8.48% (active); in assay [8] it was 35.3%; in [9] it was 61.4%; in [10] it was 32.1%; in [11], 43.8%; in assay [12], 7.68% (active). Also, the growth in assay [13] was 70.4%; in assay [14], 5.3% (active); in assay [15], 76.7%; in assay [16] it was 47%; in [17], 26.1%; in [18] it was 56.3%. The growth in assay [19] is 64.2%; in assay [20] it was 31.8%.
Regarding `Cc1cn(C)cn1`, the growth in assay [1] was 97.7%; in assay [2], 108%; in assay [3] it was 116%; in [4], 111%; in [5], 106%; in assay [6], 81.8%. Further, the growth in [7] was 89.3%; in [8] it was 94.2%; in assay [9], 97.9%; in [10], 125%; in assay [11], 107%; in assay [12] it was 106%. The growth was 96.1% in assay [13]; 112% in [14]; 117% in assay [15]; 106% in assay [16]; 105% in assay [17]; 110% in [18]. The growth in [19] was 90.2%; in assay [20] it was 103%.
As for `NS(=O)(=O)c1ccc(C(=O)NN2C(=O)c3ccccc3C2=O)cc1`, the growth in [1] was 105%; in assay [2], 111%; in [3] it was 110%; in [4], 108%; in assay [5] it was 112%; in assay [6], 107%. For the same molecule, the growth was 99.5% in assay [7]; 110% in assay [8]; 105% in [9]; 108% in [10]; 105% in [11]; 101% in assay [12]. The growth in [13] is 109%; in [14] it was 109%; in [15] it was 120%; in assay [16] it was 92.8%; in [17], 98.7%; in assay [18] it was 113%. Also, the figures for the growth in assay [19] and in assay [20] were 110% and 104%, respectively.
As to `Cc1ccc(OCCOCCOCCOc2ccc(C)n(O)c2=S)c(=S)n1O`, the growth in assay [1] was 44.9%; in assay [2], 29%; in assay [3], 40.6%; in [4], 30.3%; in assay [5] it was 17.3%; in assay [6] it was 81.1%. Further, the growth is 22.5% in [7]; 29.9% in assay [8]; 40.9% in assay [9]; 7.96% (active) in assay [10]; 50.5% in assay [11]; 18.9% in [12]. Besides, the growth was 47% in assay [13]; 28.3% in [14]; 66% in assay [15]; 29% in assay [16]; 29.1% in [17]; 45.8% in assay [18]. Also, the figures for the growth in assay [19] and in assay [20] were 68.4% and 36%, respectively.
